Test results as given in ChEMBL document CHEMBL1961873, “Compounds: GSK PKIS; Assays: Nanosyn kinase panel” (2012).

How the values were obtained:
[1] = target: Protein kinase C gamma type (Homo sapiens) (UniProt P05129); conditions: at 1 µM;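 note: each value is an averaged percent inhibition of the enzyme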
[2] = target: T1, Protein kinase C iota type (Homo sapiens) (UniProt P41743); conditions: at 0.1 µM
T1 sequence (whole entry): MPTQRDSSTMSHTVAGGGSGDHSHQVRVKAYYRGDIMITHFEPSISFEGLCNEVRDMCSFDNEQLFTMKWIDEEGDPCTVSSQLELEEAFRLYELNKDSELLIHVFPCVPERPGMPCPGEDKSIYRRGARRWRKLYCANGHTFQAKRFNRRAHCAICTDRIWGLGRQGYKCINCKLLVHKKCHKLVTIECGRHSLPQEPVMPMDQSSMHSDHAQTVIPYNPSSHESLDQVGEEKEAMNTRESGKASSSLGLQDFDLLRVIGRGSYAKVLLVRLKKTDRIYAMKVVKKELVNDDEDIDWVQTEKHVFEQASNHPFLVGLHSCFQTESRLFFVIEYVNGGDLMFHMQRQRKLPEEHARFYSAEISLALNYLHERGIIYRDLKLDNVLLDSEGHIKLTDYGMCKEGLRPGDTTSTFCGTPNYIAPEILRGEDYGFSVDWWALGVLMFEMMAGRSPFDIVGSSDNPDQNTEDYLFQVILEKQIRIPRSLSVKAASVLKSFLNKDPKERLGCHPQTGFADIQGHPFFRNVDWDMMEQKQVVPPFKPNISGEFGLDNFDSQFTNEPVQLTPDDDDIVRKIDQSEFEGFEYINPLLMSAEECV

[3] = target: T1, Protein kinase C iota type (Homo sapiens); conditions: at 1 µM
[4] = target: Protein kinase C theta type (Homo sapiens) (UniProt Q04759); conditions: at 0.1 µM
[5] = target: Protein kinase C theta type (Homo sapiens) (UniProt Q04759); conditions: at 1 µM
[6] = target: Protein kinase C beta type (Homo sapiens) (UniProt P05771); conditions: at 0.1 µM
[7] = target: Protein kinase C beta type (Homo sapiens) (UniProt P05771); conditions: at 1 µM
[8] = target: T2, Serine/threonine-protein kinase D1 (Homo sapiens) (UniProt Q15139); conditions: at 0.1 µM
T2 sequence (whole entry): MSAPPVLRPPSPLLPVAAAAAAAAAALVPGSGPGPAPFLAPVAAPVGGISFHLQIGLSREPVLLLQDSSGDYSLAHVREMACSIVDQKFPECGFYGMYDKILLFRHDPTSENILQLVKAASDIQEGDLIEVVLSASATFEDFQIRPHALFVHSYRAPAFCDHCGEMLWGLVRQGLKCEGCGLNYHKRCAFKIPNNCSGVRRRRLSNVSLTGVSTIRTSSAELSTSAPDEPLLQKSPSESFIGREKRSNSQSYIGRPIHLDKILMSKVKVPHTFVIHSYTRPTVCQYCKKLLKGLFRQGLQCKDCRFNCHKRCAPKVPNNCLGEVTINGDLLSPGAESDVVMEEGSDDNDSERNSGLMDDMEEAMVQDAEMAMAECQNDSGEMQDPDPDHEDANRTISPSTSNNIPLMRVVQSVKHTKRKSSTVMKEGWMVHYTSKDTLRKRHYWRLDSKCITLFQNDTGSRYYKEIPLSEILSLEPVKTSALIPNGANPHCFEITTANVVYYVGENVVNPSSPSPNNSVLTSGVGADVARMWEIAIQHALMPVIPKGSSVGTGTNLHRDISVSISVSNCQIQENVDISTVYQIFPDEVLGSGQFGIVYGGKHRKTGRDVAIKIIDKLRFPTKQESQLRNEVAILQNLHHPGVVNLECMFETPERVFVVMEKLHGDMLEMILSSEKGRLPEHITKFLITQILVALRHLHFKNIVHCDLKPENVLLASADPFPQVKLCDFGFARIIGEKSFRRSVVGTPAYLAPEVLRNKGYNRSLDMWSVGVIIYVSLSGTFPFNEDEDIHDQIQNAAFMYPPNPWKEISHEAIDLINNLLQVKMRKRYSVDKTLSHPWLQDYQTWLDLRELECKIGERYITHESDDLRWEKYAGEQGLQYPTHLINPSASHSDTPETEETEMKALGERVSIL

[9] = target: T2, Serine/threonine-protein kinase D1 (Homo sapiens); conditions: at 1 µM
[10] = target: T3, Serine/threonine-protein kinase D2 (Homo sapiens) (UniProt Q9BZL6); conditions: at 0.1 µM
T3 sequence (whole entry): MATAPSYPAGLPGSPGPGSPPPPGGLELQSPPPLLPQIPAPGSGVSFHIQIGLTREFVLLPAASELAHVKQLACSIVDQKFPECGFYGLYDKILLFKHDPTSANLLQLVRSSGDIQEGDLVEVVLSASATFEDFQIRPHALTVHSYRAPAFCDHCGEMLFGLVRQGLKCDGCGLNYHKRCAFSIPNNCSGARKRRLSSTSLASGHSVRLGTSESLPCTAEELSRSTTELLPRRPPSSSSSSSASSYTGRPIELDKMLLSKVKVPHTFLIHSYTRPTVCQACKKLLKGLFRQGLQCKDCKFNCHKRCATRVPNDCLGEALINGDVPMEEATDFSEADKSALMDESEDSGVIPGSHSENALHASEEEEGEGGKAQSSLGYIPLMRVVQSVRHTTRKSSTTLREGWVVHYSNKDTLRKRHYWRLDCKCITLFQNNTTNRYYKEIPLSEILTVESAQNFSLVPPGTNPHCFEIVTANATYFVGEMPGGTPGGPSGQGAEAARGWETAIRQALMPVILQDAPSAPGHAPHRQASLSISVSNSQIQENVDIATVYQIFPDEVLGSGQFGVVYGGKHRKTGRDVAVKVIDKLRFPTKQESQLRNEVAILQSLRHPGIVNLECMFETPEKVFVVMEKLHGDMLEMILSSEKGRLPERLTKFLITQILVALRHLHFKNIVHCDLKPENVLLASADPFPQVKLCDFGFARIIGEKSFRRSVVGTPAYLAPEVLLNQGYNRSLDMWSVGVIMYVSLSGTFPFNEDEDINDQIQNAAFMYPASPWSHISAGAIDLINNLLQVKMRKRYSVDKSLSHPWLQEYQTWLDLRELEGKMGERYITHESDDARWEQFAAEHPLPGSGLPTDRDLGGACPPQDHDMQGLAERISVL

[11] = target: T3, Serine/threonine-protein kinase D2 (Homo sapiens); conditions: at 1 µM
[12] = target: T4, Serine/threonine-protein kinase D3 (Homo sapiens) (UniProt O94806); conditions: at 0.1 µM
T4 sequence (whole entry): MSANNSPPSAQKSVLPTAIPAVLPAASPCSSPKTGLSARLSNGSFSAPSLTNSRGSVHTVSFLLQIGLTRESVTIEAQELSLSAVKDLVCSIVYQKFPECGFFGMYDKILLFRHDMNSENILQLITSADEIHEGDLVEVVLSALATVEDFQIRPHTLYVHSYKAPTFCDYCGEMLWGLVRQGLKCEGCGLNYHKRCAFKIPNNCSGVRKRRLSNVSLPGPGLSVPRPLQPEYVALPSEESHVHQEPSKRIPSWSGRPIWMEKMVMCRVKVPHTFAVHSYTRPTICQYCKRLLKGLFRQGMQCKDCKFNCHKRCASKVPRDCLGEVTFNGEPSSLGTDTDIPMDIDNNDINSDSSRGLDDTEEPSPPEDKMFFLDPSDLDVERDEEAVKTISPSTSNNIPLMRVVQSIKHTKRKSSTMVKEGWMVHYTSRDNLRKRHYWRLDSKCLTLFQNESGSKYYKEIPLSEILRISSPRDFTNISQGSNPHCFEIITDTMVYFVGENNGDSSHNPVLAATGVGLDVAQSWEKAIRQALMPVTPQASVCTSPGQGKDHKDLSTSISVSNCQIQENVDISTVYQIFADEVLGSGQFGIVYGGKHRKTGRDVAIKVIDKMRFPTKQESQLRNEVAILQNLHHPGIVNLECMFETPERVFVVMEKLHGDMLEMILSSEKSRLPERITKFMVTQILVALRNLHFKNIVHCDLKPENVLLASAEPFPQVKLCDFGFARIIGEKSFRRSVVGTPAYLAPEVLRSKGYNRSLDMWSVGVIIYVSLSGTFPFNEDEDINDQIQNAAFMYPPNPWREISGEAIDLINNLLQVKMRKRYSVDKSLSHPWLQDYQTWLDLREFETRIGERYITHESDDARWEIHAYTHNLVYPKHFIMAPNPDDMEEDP

[13] = target: T4, Serine/threonine-protein kinase D3 (Homo sapiens); conditions: at 1 µM
[14] = target: T5, cGMP-dependent protein kinase 1 (Homo sapiens) (UniProt Q13976); conditions: at 0.1 µM
T5 sequence (whole entry): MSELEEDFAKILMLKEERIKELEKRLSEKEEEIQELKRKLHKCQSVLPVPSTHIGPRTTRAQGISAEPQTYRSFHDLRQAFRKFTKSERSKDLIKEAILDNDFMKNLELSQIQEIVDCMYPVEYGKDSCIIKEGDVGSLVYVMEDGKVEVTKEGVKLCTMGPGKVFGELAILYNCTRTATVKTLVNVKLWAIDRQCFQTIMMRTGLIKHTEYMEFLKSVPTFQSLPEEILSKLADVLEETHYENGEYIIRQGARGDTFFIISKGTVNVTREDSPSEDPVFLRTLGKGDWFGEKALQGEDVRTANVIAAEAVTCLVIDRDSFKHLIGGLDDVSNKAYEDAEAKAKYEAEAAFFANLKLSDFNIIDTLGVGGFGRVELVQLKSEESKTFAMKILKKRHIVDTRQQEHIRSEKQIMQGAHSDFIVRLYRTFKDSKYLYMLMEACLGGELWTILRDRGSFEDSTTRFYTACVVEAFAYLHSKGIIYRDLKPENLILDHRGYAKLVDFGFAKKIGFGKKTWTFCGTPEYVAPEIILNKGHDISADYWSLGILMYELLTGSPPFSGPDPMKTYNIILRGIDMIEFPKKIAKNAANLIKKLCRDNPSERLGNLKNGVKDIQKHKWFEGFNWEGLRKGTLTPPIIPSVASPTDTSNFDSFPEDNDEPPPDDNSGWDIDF

[15] = target: T5, cGMP-dependent protein kinase 1 (Homo sapiens); conditions: at 1 µM
[16] = target: T6, cGMP-dependent protein kinase 2 (Homo sapiens) (UniProt Q13237); conditions: at 0.1 µM
T6 sequence (whole entry): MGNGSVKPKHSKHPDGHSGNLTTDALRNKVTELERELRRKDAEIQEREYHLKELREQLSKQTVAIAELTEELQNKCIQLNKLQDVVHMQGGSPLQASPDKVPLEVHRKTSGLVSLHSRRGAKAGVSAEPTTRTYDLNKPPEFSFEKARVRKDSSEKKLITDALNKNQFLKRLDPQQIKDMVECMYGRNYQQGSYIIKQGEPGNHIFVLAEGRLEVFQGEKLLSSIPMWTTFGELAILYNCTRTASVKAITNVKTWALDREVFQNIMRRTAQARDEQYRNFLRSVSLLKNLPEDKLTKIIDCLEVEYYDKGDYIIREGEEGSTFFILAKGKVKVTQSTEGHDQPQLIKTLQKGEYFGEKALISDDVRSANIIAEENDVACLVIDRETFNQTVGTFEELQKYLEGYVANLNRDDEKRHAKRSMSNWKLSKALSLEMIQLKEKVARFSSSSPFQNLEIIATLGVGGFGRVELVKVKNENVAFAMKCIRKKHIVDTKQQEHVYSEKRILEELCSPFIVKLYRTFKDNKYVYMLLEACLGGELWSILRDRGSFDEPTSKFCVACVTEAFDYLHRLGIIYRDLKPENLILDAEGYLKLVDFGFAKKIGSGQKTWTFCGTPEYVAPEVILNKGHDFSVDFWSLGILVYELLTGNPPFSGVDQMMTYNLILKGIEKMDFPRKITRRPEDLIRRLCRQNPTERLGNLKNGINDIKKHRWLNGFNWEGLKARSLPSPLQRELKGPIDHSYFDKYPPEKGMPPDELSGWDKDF

[17] = target: T6, cGMP-dependent protein kinase 2 (Homo sapiens); conditions: at 1 µM
[18] = target: T7, cAMP-dependent protein kinase catalytic subunit PRKX (Homo sapiens) (UniProt P51817); conditions: at 0.1 µM
T7 sequence (whole entry): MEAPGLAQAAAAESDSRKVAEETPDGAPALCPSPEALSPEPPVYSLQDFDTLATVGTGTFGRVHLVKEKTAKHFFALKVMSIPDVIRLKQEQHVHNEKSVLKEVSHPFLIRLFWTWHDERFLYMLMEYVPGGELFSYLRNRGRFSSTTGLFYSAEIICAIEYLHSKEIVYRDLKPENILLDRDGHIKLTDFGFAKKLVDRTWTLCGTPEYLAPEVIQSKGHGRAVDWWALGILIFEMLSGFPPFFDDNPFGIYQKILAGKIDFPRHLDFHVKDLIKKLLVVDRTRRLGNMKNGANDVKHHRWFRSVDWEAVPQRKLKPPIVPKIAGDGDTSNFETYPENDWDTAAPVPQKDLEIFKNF

[19] = target: T7, cAMP-dependent protein kinase catalytic subunit PRKX (Homo sapiens); conditions: at 1 µM
[20] = target: Rho-associated protein kinase 1 (Homo sapiens) (UniProt Q13464); conditions: at 0.1 µM;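 note: values are mean percent inhibition of ROCK1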
Chain of Rho-associated protein kinase 1 (Homo sapiens) (Q13464 2-1354 limits assumed): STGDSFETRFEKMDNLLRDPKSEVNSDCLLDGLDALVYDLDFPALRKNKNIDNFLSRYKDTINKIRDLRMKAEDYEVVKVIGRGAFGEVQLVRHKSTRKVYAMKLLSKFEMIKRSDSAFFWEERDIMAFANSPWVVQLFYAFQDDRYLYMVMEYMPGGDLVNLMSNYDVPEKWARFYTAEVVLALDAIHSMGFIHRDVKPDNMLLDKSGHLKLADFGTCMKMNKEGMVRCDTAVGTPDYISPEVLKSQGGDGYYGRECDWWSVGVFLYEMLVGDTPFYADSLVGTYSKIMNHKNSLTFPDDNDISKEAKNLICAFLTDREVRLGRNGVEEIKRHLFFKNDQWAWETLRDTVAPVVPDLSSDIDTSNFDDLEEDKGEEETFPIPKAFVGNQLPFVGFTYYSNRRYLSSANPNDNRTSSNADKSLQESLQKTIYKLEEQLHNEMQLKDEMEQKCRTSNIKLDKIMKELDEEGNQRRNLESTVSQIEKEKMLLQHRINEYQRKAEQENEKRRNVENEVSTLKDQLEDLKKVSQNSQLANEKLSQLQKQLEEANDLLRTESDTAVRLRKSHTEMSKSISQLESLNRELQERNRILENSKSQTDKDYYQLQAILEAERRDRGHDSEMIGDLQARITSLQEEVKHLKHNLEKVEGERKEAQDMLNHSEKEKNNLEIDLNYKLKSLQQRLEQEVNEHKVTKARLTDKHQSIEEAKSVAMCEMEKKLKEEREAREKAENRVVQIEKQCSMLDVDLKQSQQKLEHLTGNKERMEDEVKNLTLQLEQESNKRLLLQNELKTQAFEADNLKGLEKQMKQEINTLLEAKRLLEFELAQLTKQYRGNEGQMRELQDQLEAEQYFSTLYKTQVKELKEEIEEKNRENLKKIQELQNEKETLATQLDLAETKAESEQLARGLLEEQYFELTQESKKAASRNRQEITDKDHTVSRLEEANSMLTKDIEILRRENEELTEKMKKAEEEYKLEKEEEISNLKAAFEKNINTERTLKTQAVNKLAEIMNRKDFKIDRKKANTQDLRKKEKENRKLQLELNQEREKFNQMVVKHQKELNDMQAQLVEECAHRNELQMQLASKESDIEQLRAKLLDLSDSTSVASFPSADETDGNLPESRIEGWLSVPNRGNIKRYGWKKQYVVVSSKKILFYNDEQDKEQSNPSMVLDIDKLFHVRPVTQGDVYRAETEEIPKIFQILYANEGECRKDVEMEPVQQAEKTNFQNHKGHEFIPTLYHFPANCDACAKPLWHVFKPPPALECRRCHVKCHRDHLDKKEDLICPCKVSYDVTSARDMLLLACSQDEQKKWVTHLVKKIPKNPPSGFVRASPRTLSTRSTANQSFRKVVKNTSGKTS

Chain of Protein kinase C theta type (Homo sapiens) (Q04759 whole entry, looked up): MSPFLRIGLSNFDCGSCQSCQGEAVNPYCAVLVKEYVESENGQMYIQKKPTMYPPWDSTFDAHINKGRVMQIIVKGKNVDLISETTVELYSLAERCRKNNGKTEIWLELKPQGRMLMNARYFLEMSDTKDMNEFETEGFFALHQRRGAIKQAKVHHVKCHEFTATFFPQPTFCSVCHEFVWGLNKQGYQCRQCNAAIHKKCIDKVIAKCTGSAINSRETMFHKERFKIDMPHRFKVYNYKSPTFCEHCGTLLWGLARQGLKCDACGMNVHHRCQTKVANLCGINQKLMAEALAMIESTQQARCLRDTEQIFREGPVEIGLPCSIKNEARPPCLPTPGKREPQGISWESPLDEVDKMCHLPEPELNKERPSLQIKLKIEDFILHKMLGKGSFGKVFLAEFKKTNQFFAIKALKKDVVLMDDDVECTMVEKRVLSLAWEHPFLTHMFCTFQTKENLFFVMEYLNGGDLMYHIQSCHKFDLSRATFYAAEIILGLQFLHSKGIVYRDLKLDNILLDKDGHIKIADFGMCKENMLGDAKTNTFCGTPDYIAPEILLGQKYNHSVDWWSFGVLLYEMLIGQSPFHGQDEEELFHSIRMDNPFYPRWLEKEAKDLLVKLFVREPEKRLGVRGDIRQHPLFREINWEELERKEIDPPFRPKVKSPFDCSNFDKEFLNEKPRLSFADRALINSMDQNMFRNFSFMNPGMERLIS
Chain of Protein kinase C beta type (Homo sapiens) (P05771 2-671 limits assumed): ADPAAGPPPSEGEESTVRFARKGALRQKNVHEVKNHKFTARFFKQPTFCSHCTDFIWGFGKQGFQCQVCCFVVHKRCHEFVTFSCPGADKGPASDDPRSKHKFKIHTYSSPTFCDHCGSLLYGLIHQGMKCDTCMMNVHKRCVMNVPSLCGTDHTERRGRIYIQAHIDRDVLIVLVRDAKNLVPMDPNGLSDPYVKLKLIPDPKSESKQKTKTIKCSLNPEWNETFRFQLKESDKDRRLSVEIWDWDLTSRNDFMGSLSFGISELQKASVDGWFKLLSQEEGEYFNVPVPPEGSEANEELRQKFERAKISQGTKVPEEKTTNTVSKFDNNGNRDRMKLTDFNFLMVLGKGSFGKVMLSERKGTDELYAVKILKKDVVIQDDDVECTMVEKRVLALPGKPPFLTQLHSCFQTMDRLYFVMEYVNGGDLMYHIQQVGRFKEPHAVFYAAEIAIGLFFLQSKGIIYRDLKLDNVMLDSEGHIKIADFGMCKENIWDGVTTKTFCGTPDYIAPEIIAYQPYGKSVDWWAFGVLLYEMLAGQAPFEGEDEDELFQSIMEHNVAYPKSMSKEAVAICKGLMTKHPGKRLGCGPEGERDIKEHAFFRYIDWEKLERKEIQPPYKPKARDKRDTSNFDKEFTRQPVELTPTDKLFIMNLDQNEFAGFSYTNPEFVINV

Compound | inhibition [1] | inhibition [2] | inhibition [3] | inhibition [4] | inhibition [5] | inhibition [6] | inhibition [7] | inhibition [8] | inhibition [9] | inhibition [10] | inhibition [11] | inhibition [12] | inhibition [13] | inhibition [14] | inhibition [15] | inhibition [16] | inhibition [17] | inhibition [18] | inhibition [19] | inhibition [20]
Fc1ccc(-c2ncn(CCCN3CCOCC3)c2-c2ccncc2)cc1 | 0.34% | 0.16% | 0.41% | -0.92% | -2.08% | 0.1% | 0.17% | 1.04% | 2.24% | 2.15% | 3.09% | 1.63% | 2.8% | 0.4% | 0.29% | 0.94% | 0.26% | -0.21% | -1.38% | 1.06%
NC(=O)Cc1ccccc1Oc1nccc(-c2c(-c3ccc(F)cc3)ncn2C2CCNCC2)n1 | 0.76% | 0% | 0.16% | 0.43% | -0.38% | 1.22% | 3.91% | 4.86% | 8.87% | 4.63% | 9.53% | 3.95% | 8.49% | 1.82% | 3.89% | 0.97% | 4.38% | -0.25% | -1.31% | 0.15%
COc1ccc2ncn(-c3cc(O[C@H](C)c4ccccc4Cl)c(C(N)=O)s3)c2c1 | 2.27% | 4.03% | 3.88% | 2.43% | 2.69% | 1.24% | 2.97% | -0.01% | -0.79% | -0.02% | -2.98% | 0.19% | -0.76% | 3.47% | 3.01% | 3.48% | 4.43% | 4.11% | 1.58% | 1.76%
